Bioassay records from PubChem BioAssay.
aSyn 5UTR act = Activators via SNCA 5'UTR binding, MLPCN. alpha-synuclein 5'UTR reporter, activators screen. activity score, % (tested at 7.5 µM), hits read low. 7.1% of 300,000 active. AID 1814, 2009; in the data active = activity score below about -60%
Large screens that a line does not name were inactive. Not all results are given here.

Nc1ncnc2c1ccn2[C@@H]1O[C@H](CO)[C@@H](O)[C@H]1O	none
CC(=O)OC(C)(C)/C=C/C(=O)C(C)(O)C1[C@H](O)C[C@@]2(C)C3CC=C4C(CC[C@@H](O)C4(C)C)[C@]3(CO)C(=O)C[C@]12C (some centres undefined)	none
CCC1(OC(=O)CN)C(=O)OCc2c1cc1n(c2=O)Cc2cc3ccccc3nc2-1 (centres undefined)	none
CCC(=O)c1ccc(OC(=O)N(C)c2ccccc2)cc1	aSyn 5UTR act -118.1
Cc1cc(N=Nc2ccccc2C)ccc1N	aSyn 5UTR act -103.2
O=[N+]([O-])c1ccccc1-c1cc(-c2ccccc2)cc(-c2ccccc2)[n+]1Cc1ccccc1Cl	none
C/C1=C\[C@@H](C)C/C=C/[C@H]2[C@@H]3O[C@]3(C)[C@@H](C)[C@H]3[C@H](Cc4c[nH]c5ccccc45)NC(=O)[C@]32C(=O)/C=C/C(=O)[C@@H]1O	none
C[C@@H]1C[C@H]2OC(=O)C3(CO3)[C@H]2[C@H](O)[C@]2(C)C(=O)C3OC3[C@@H]12 (some centres undefined)	aSyn 5UTR act -62.5
CN(C)C(=O)Oc1cccc(-c2cn3cc(Cl)ccc3n2)c1	aSyn 5UTR act -82.3
C/C=C(\C)C(=O)N[C@@H](c1ccccc1)[C@@H](O)C(=O)O[C@H]1C[C@@]2(O)[C@@H](OC(=O)c3ccccc3)C3[C@](C)(C(=O)[C@H](OC(C)=O)C(=C1C)C2(C)C)[C@@H](O)C[C@H]1OC[C@@]31OC(C)=O (some centres undefined)	none
CC1(C)CN=C(Nc2nc3ccccc3s2)S1	aSyn 5UTR act -117.9
CC(=O)Nc1ccc(OC(=O)N2CCCCC2)cc1	none
CCc1ccc(NC(=O)CCNC(=O)N2C[C@H]3C[C@@H](C2)c2cccc(=O)n2C3)cc1	aSyn 5UTR act -69.6
Nc1cc2nc3ccccc3nc2cc1N	aSyn 5UTR act -64.1
CC(C)[C@H]1C(=O)O[C@H](C(C)C)C(=O)N(C)[C@@H](C(C)C)C(=O)O[C@H](C(C)C)C(=O)N(C)[C@@H](C(C)C)C(=O)O[C@H](C(C)C)C(=O)N1C	none
CCN(CC)c1ccc(C=C2C(=O)N(C)C(=S)N(C)C2=O)o1	aSyn 5UTR act -86.2
CCOc1cccc(CNCCc2c(C)[nH]c3ccc(OC(F)(F)F)cc23)c1O	none
Cc1ccc(/C=C2\C(=O)NC(=S)N(c3ccc(F)cc3)C2=O)s1	aSyn 5UTR act -115.7
C=C1C(=O)O[C@@H]2C[C@@H](C)[C@@H]3C=CC(=O)[C@@]3(C)[C@@H](O)[C@H]12	none
CC1CCN(CC(=O)c2ccccc2Cl)CC1	aSyn 5UTR act -133.6
O=c1c2ccccc2nc(/C=C/c2ccc(O)cc2)n1-c1ccc(O)cc1	aSyn 5UTR act -79.9
COc1ccc(-c2cc(C(=O)N3CCC4(CC3)OCCO4)c3ccccc3n2)cc1	aSyn 5UTR act -88.2
N#Cc1cc2c(nc1SCC(=O)Nc1ccc(Cl)cc1)C1CCN2CC1	aSyn 5UTR act -159.2
CCOc1ccccc1-n1c(O)c(C=Nc2ccc(N(CC)CC)cc2)c(=O)[nH]c1=O	aSyn 5UTR act -65.5
COc1ccc(C(=O)N/N=C/C23CC[C@@H](O)CC2(O)CC[C@@H]2[C@@H]3CCC3(C)C(C4=CC(=O)OC4)CCC23O)cc1 (some centres undefined)	none
COc1ccc(-c2cc(=Nc3ccccc3)c3cc(C)ccc3o2)cc1	aSyn 5UTR act -100.2
Cc1ccc(-n2c(C)nc3cc(Cl)ccc3c2=O)nc1	aSyn 5UTR act -116.5
CN(C)C(=O)Oc1ccc(-c2cn3cc(C(F)(F)F)ccc3n2)cc1	aSyn 5UTR act -85.7
CN(C)C(=O)Oc1ccc2c(=O)c(Oc3ccccc3Br)coc2c1	aSyn 5UTR act -77.3
Cc1cccc(Cn2cc(C=O)c3ccccc32)c1	none
CC(C)n1c(O)c(C2c3cc(Cl)ccc3Oc3[nH]c(=O)n(C(C)C)c(=O)c32)c(=O)[nH]c1=O (centres undefined)	aSyn 5UTR act -88.4
O=Cc1cn(Cc2cccc([N+](=O)[O-])c2)c2ccccc12	none
CN(C)c1ccc(/C=C/C=C/c2sc3ccccc3[n+]2C)cc1	none
Clc1ccc2sc(C3CCNCC3)nc2c1	aSyn 5UTR act -159.4
CC1CCN(CC(=O)c2ccc3c(c2)OCCO3)CC1	aSyn 5UTR act -77.5
CN(C)C(Cc1ccc(Cl)cc1)C(=O)c1ccccc1 (centres undefined)	aSyn 5UTR act -81.6
COC(=O)c1ccc(CC(C(=O)c2ccccc2)N(C)C)cc1 (centres undefined)	aSyn 5UTR act -153.9
NC(=S)c1cn(C2OC(CO)C(O)C2O)c2ncnc(N)c12 (centres undefined)	none
COc1ccc(-c2cc(=NCCC(=O)O)c3cc(C)ccc3o2)cc1	aSyn 5UTR act -121.1
CC1CC(OP(O)(=S)c2ccc(N(C)C)cc2NC(=O)c2cccs2)CC(C)(C)C1 (centres undefined)	aSyn 5UTR act -112.9
CCCC(=O)Nc1cc(C(=O)N2CCC3(CC2)OCCO3)ccc1S(=O)(=O)c1ccc(C)cc1	none
NC(Cc1nc2ccccc2[nH]1)c1ccc(Cl)cc1 (centres undefined)	aSyn 5UTR act -166.7
Cn1c(O)c(Cc2ccc(OCc3ccccc3)cc2)c(=O)n(C)c1=O	aSyn 5UTR act -139.9
N#Cc1cc2c(nc1SCC(=O)Nc1cc(Cl)ccc1Cl)C1CCN2CC1	aSyn 5UTR act -140.4
Cc1ccc2nc(N3CCC(C(=O)N4CCC5(CC4)OCCO5)CC3)sc2c1	aSyn 5UTR act -78.5
CN(C)c1ccc(C(=O)N/N=C/C23CC[C@@H](O)CC2(O)CC[C@@H]2[C@@H]3CCC3(C)C(C4=CC(=O)OC4)CCC23O)cc1 (some centres undefined)	none
CN(C(=O)Oc1ccc(C(C)(C)C)cc1)c1ccccc1	aSyn 5UTR act -106.1
CCOc1ccc2nc(N3CCC(C(=O)N4CCC5(CC4)OCCO5)CC3)sc2c1	aSyn 5UTR act -82.0
COC1CC(OC2CCC3(C)C(CCC4C3CCC3(C)C(C5=CC(=O)OC5)C(OC(C)=O)CC43O)C2)OC(C)C1OC1OC(COC2OC(CO)C(O)C(O)C2O)C(O)C(O)C1O (centres undefined)	none
CC12CC[C@H]3[C@@H](CCC4(O)C[C@H](O)CCC34/C=N/NC(=O)c3ccccc3F)C1(O)CCC2C1=CC(=O)OC1 (some centres undefined)	none
O=C(/C=C/c1ccccc1)c1c(O)n(CCc2ccccc2)c(=O)[nH]c1=O	aSyn 5UTR act -83.5
O=C(C1CCN(c2nc3ccc(Br)cc3s2)CC1)N1CCC2(CC1)OCCO2	aSyn 5UTR act -80.4
CCN(CC)C(=O)c1ccc(NC(=O)c2cccc(F)c2)cc1	aSyn 5UTR act -79.9
CCN(CC)c1ccc(/C=C2\C(=O)NC(=S)N(C)C2=O)o1	aSyn 5UTR act -115.0
COc1cc(/C=C/C(=O)c2c(O)n(CCc3ccccc3)c(=O)[nH]c2=O)ccc1O	aSyn 5UTR act -69.4
CCCCCCC[n+]1ccc(-c2cc[n+](CCCCCCC)cc2)cc1	none
